{"source": "PubChem BioAssay AID588851", "about": "(Broad Institute, 2011)", "biological_target": "CAAX prenyl protease 2 (Saccharomyces cerevisiae (strain ATCC 204508 / S288c)) (UniProt Q03530)", "sequence (Q03530 whole entry, looked up)": "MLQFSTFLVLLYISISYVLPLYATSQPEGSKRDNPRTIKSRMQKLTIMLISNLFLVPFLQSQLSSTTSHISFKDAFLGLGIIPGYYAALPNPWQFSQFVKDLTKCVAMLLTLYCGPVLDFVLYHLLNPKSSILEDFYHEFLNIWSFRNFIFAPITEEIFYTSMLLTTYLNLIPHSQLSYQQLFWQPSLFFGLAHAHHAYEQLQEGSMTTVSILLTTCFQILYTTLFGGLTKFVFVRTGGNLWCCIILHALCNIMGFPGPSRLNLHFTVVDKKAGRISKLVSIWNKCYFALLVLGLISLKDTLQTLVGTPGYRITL", "experiment": "inhibition of Rce1p peptide cleavage – biochemical, plate reader, dry powder retest, dose response (AID 588851)", "note": "Results with a measured potency or affinity are listed apart. Results filed as inconclusive are left out. Activity calls are given as the source filed them.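 The calls were made as follows: active = compounds that lower the signal with a fitted half-maximal concentration at most ten times the top valid dose; inconclusive = flat curve with moderate inhibition, or an unreliable fit; inactive = the rest.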"}
{"compound": "O=C(CCNC(=O)N1CC(=O)Nc2ccccc21)NCCc1cccc(F)c1", "values": [{"measurement": "outcome", "value": "inactive"}]}
